HCMV antiviral = inhibitors of human cytomegalovirus; HFF cells, HCMV-luciferase reporter, 72 h; active compounds read low; activity change, negative = inhibition, % at 57.5 µM; actives 4.5% (n = 410,000); AID 1259415; in the data active means activity change below about -60%; inconclusive means no clear call, values can overlap the other calls; inactive means above about -39%
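Inhibition of viral replication was scored as loss of reporter luminescence in HFFs infected with HCMV-luciferase (MOI 1 PFU/cell) for 72 h; compounds tested at 2 doses, normalized to buffer and Salinomycin controls.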
Vaccinia mCherry = vaccinia inhibition (mCherry reporter) | Vaccinia virus mCherry reporter infection, fluorescence | Potency, µM (top dose mostly 36.5 µM), for inactives: at the highest dose activity change, negative = inhibition, usual class: inhibitors | actives 0.63% (n = 310,000) | AID 720579; calls by dose curve; tested in A549 cells; further: potency means the concentration at half of the fitted maximal effect; nearly all actives have a fitted effect of over 35% in size
VACV Venus inh = inhibitors of vaccinia virus (Venus reporter) | Vaccinia virus Venus reporter expression, fluorescence | Potency, µM (titrated, usually from 36.5 µM), inactives show at the highest dose activity change, negative = inhibition, usual class: inhibitors | actives 0.46% (n = 330,000) | AID 720580; calls by dose curve; tested in A549 cells; further: potency means the concentration at half of the fitted maximal effect; nearly all actives have a fitted effect of over 30% in size
Marburg entry inh = Marburg virus entry inhibition. Marburg virus pseudotyped entry inhibition, cell reporter. actives 1.8% (n = 300,000). Potency, µM (top dose mostly 37.8 µM), inactives show at the top dose activity change, negative = inhibition, usual class: inhibitors; calls by dose curve; tested in HEK293 cells; further: potency means the concentration at half of the fitted maximal effect
LASV entry inh = inhibitors of Lassa virus binding or cell entry. Lassa virus pseudotype entry inhibition, cell reporter. Potency, µM (titrated, usually from 37.9 µM), for the others: at the top dose activity change, negative = inhibition, hits mostly inhibitors. actives 1.2% (n = 300,000). AID 540256; calls by dose curve; tested in HEK293 cells; further: potency means the concentration at half of the fitted maximal effect; nearly all actives have a fitted effect of over 50% in size
HCV inhibitor = blocks hepatitis C virus; Potency, µM (highest dose often 41.8 µM), without a hit: at the highest dose activity change, negative = inhibition, usual class: inhibitors; Huh7.5.1 HCVcc-Cre infection, luciferase reporter, 44 h; actives 3.4% (n = 340,000); active means well fitted inhibition curve with a large enough effect; inconclusive means small, poorly fitted or top-dose-only effect, or another doubt; inactive means no such curve, though single readings can be large or run the other way; further: potency means the concentration at half of the fitted maximal effect
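HCVcc-Cre virus at an moi near 0.5 was added right after compound to cells cultured 4 h from seeding (1,000 cells/well). Luciferase activity was determined 44 h later, 15 min after substrate addition at RT.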
An asterisk follows results filed as active; [ ] = remark or other dose. In the library only some 7.8% were active in any assay of this set; here they are far more common. On the % scale 0 is the no-effect control and ±100 the full control effect.

COCCNC(=O)C(c1ccc(C)o1)N(C(=O)c1snc(C(N)=O)c1N)c1ccc(C)c(C)c1 (stereo not drawn) was read as HCMV antiviral -65*, Vaccinia mCherry inactive, VACV Venus inh -5%, Marburg entry inh -2%, LASV entry inh 2% and HCV inhibitor -23%.
For Cc1ccccc1NS(=O)(=O)c1cc(C(=O)Nc2cccc([N+](=O)[O-])c2)ccc1C the results were HCMV antiviral -95*, Vaccinia mCherry inconclusive, VACV Venus inh 11µM*, Marburg entry inh inconclusive, LASV entry inh 11µM* and HCV inhibitor inconclusive.
`COc1cccc2sc(Nc3nnc(-c4ccc(F)cc4)o3)nc12` gave HCMV antiviral 30, Vaccinia mCherry inconclusive, VACV Venus inh inconclusive and HCV inhibitor inconclusive.
Screening Cc1ccc2nc(SCC(=O)NCC3Cc4cccc(-c5nc(C)cnc5C)c4O3)[nH]c2c1 (stereo not drawn) returned Vaccinia mCherry -11% and VACV Venus inh 0%.
For C[C@@H]1CN([C@@H](C)CO)C(=O)c2cc(NS(C)(=O)=O)ccc2O[C@H]1CN(C)Cc1ccc(Oc2ccccc2)cc1 the results were HCMV antiviral -39, Vaccinia mCherry inconclusive, VACV Venus inh inconclusive and HCV inhibitor -13%.
Screening CCOc1ccccc1CNC(=O)c1cccn1-c1nnc(N2CCCC2)s1 returned HCMV antiviral 0, Vaccinia mCherry -9%, VACV Venus inh -16% and LASV entry inh -18%[46.1 µM].
COc1ccccc1NS(=O)(=O)c1cc(NC(=S)Nc2cc(C)cc(C)c2)ccc1Cl was read as HCMV antiviral -82*, Vaccinia mCherry -28%, VACV Venus inh -15%, Marburg entry inh inconclusive, LASV entry inh -21% and HCV inhibitor inconclusive.
O=C(NC(=S)Nc1cc(-c2nc3ccccc3[nH]2)ccc1Cl)c1ccc2c(c1)OCO2 was read as HCMV antiviral -76*, Vaccinia mCherry -26%, VACV Venus inh -21%, Marburg entry inh -27%, LASV entry inh inconclusive and HCV inhibitor inconclusive.
Screening Cc1c(Cl)cccc1-n1ncc(C(=O)Nc2ccc3c(c2)OCCO3)c1C1CCN(C(=O)OC(C)(C)C)CC1 returned HCMV antiviral -82*, Vaccinia mCherry -5%, VACV Venus inh -15% and LASV entry inh inconclusive.
`CN(C(=O)CSc1nc2ccc(NC(=O)c3ccccc3F)cc2s1)c1ccccc1` gave HCMV antiviral 13, Vaccinia mCherry -7%, VACV Venus inh inconclusive, Marburg entry inh inconclusive and LASV entry inh inconclusive.
`CN(C)c1ccc(C=Nc2ccccc2C(N)=O)cc1` gave HCMV antiviral 44, Marburg entry inh 15µM*, LASV entry inh inconclusive and HCV inhibitor -2%.
Screening CNc1cccnc1C=NNC(N)=S returned HCMV antiviral -99*, Vaccinia mCherry inconclusive, VACV Venus inh inconclusive, Marburg entry inh 1.3µM*, LASV entry inh 0.63µM* and HCV inhibitor 3.5µM*.
CCC(=O)NC(c1cccs1)c1cc([N+](=O)[O-])c2cccnc2c1O (stereo not drawn) was read as HCMV antiviral -81*, Vaccinia mCherry inconclusive, VACV Venus inh inconclusive, Marburg entry inh inconclusive, LASV entry inh inconclusive and HCV inhibitor inconclusive.
For Cc1ccc(C)c(S(=O)(=O)c2cn(Cc3ccccc3)c3cc(N4CCCC4)c(F)cc3c2=O)c1 the results were HCMV antiviral 19, Vaccinia mCherry -17%, VACV Venus inh -25% and LASV entry inh -2%[46.1 µM].
`Cc1ccc2c(c1)CC1(CN2C)C(=O)OC2(CCCCC2)OC1=O` gave HCMV antiviral 4, Vaccinia mCherry -28%, VACV Venus inh inconclusive, Marburg entry inh 0%, LASV entry inh 12% and HCV inhibitor 18%.
Screening S=C(NCCc1ccccc1)N1CCC2CC1c1cc(-c3ccc4c(c3)OCO4)ccc12 (stereo not drawn) returned HCMV antiviral -75*, Vaccinia mCherry 0% and VACV Venus inh -20%.
For CCn1c(SCc2ccc(F)cc2)nc2c(c1=O)SCC2 the results were HCMV antiviral -23, Vaccinia mCherry -2%, VACV Venus inh -17%, Marburg entry inh inconclusive, LASV entry inh -12% and HCV inhibitor 11%.
`Cc1ccc(OCCCC(=O)Nc2ccc(S(=O)(=O)N3CCOCC3)cc2)cc1` gave HCMV antiviral -63* and HCV inhibitor inconclusive.

From PubChem BioAssay
